Max response, Potency and outcome data for 17 molecules are collected here from PubChem BioAssay (NCATS).

Records with an inconclusive call do not appear. Values without a mark were called inactive. Active and inactive are the calls of the source. Calls come from the whole dose curve; as a rule, active = well fitted inhibition curve with a large enough effect; inconclusive = small, poorly fitted or top-dose-only effect; inactive = flat fitted curve, though single readings scatter.

The subject of one test is CRL-7250. Briefly: Cytotoxic Profiling of Annotated Libraries Using Quantitative High-Throughput Screening (AID 1296008). For Max response: % is set by controls: 0 for no effect and ±100 for the full control effect. Note: potency is the fitted concentration of half-maximal effect. To be noted: Five cell lines viability, CellTiter-Glo ATP luminescence, 48-72 h; max response: stronger effect = lower value. A digest of the protocol: (§1)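 Cells exposed to compounds for 48 or 72 hr at 37 degrees Celsius. Viability read as ATP-coupled luminescence with CellTiter-Glo after 10 min at room temperature.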

Another test relates to HEK293. The description is as above. As to conditions: Five cell lines viability, CellTiter-Glo ATP luminescence, 48-72 h; max response: stronger effect = lower value. The essentials:
as §1

Test [1] relates to HaCat. The test is described as above. To be noted: Five cell lines viability, CellTiter-Glo ATP luminescence, 48-72 h; max response: stronger effect = lower value. A digest of the protocol:
as §1

The test system of the next test is KB-3-1. Described as above. To be noted: Five cell lines viability, CellTiter-Glo ATP luminescence, 48-72 h; max response: stronger effect = lower value. The essentials:
as §1

The subject of another test is NIH3T3. Described as above. To be noted: Five cell lines viability, CellTiter-Glo ATP luminescence, 48-72 h; max response: stronger effect = lower value. A digest of the protocol:
as §1

The test system of test [2] is HACAT. The test is described as follows: qHTS assay to identify novel small-molecules to repurpose for Merkel cell carcinoma treatment (AID 1296009). As to conditions: MCC and control cell lines, CellTiter-Glo viability, 72 h; series mostly up to 44.8 µM. The essentials:
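Dose-response viability screen; 72 hr exposure at 37 degree celsius; CellTiter-Glo added, 10 min room temperature, luminescence read; RLUs scaled between no-cell and DMSO wells.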
Note: nearly all actives have a fitted effect of over 60% in size.

For `CC(NC(=O)CCc1nc2ccccc2c(=O)[nH]1)c1ccccc1` (stereo unspecified), the max response in the test on CRL-7250 was -18.4%; with HEK293, -0.47%; with HaCat [1], -2.07%; in the test on KB-3-1 it was -4.27%; in the test on NIH3T3, 2.87%.
Taken in the same sequence, the figures for `N#C[C@@H]1C[C@H](F)CN1C(=O)CNC1[C@H]2CN(C(=O)c3ccc(F)cc3)C[C@@H]12` (stereo partly specified) were -1.2%, 2.87%, -7.89%, 1.86% and -2.06%.
As to `NC1CCCCN(c2c(F)cc3c(=O)c(C(=O)O)cn(C4CC4)c3c2Cl)C1` (stereo unspecified), the max response with CRL-7250 was 3.42%; with HEK293, -12.1%; in the test on HaCat [1], 0.186%; in the test with KB-3-1, -4.74%; in the test with NIH3T3, 1.34%.
Regarding `COC(=O)CC(O)C1OC(c2ccccc2)C(O)C1O` (stereo unspecified), the max response with CRL-7250 was -3.81%; with HEK293, 2.88%; with HaCat [1], -28.3%; in the test on KB-3-1, 2.62%; in the test on NIH3T3, -5.26%.
Regarding `COc1cc(/C=C/CO)cc(OC)c1O[C@@H]1O[C@H](CO[C@@H]2O[C@H](CO)[C@@H](O)[C@H](O)[C@H]2O)[C@@H](O)[C@H](O)[C@H]1O`, the max response was 3.07% in the test on CRL-7250; 1.54% in the test with HEK293; 4.69% in the test on HaCat [1]; 9.56% in the test with KB-3-1; -3.2% with NIH3T3.
With `CN[C@H](C(=O)N[C@H](C(=O)N(C)[C@H](/C=C(\C)C(=O)O)C(C)C)C(C)(C)C)C(C)(C)c1ccccc1`, the Potency in the test with CRL-7250 is 0.0052 µM (active); with HEK293, 0.0073 µM (active); in the test on KB-3-1, 0.0046 µM (active). Further, the max response with HaCat [1] is -1.54%; in the test with NIH3T3, -50.4%.
For `Cc1ccccc1CN1C2=NCCN2C(=O)C2=C1CCN(Cc1ccccc1)C2`, the max response is -16.8% in the test with CRL-7250; -7.79% in the test on HEK293; -42.7% with HaCat [1]; -23.4% in the test on KB-3-1; -0.888% with NIH3T3.
In the case of `CC(=O)O[C@@H]1C[C@@H](OC(C)=O)C(C)(C)/C=C/[C@H](C)[C@H](OC(C)=O)[C@@]2(O)C[C@H](C)[C@H](OC(=O)c3ccccc3)[C@@H]2/C=C/1C`, the max response is -20.7% with CRL-7250; -1.35% with HEK293; 4.68% in the test with HaCat [1]; 5.28% in the test with KB-3-1; -4.04% in the test with NIH3T3.
For `CCc1c(-c2ccccc2)c(-c2ccccc2)nn1-c1ccccc1-c1cccc(OCC(=O)O)c1`, the max response is -8.36% with CRL-7250, -14.2% in the test on HEK293, -10.2% in the test with HaCat [1] and 0.468% in the test on NIH3T3. The outcome in the test on KB-3-1 was inactive.
`CC(C)c1cccc2c(-c3ccccc3)cc(-c3ccc(-c4ccc(C(=O)O)cc4)[nH]3)nc12`: the max response is -17.4% in the test with CRL-7250, -107% in the test on HEK293, -3.11% in the test with KB-3-1 and -3.94% in the test with NIH3T3. In addition, the molecule was classed as inactive in the test with HaCat [1].
In the case of `C1CCC[C@H]2CCCN3CC[C@@H](CCCCCC[C@@H]4CCCN5CC[C@@H](CC1)O[C@@H]45)O[C@@H]23`, the max response is 0.135% in the test with CRL-7250; 4.46% in the test on HEK293; -0.73% in the test on HaCat [1]; 8.9% in the test with KB-3-1; 2.62% in the test with NIH3T3.
Regarding `COc1c2c(c(C)c3c1C(=O)OC3)O[C@@]1(C)CC(O)C(C(C)(C)O)[C@](C)(CCC(=O)O)[C@H]1C2` (stereo partly specified), the outcome with CRL-7250 and in the test with KB-3-1 was inactive. In addition, the figures for the max response with HEK293, in the test on HaCat [1] and in the test with NIH3T3 were 4.24%, 2% and -2.21%, respectively.
As for `CCOc1cc2ncc(C#N)c(Nc3ccc(F)c(Cl)c3)c2cc1NC(=O)/C=C/CN(C)C`, the Potency with CRL-7250 is 0.651 µM (active); in the test with HEK293 it was 1.64 µM (active); in the test with HaCat [1], 0.0259 µM (active); in the test on KB-3-1, 5.8 µM (active); in the test on NIH3T3, 3.66 µM (active).
`COc1cc2c(cc1O)CC[C@H]1[C@@H]2CC[C@]2(C)[C@H](O)CC[C@@H]12`: the Potency in the test on CRL-7250 was 14.6 µM (active); in the test with HEK293, 1.03 µM (active); with HaCat [1], 0.58 µM (active); in the test with KB-3-1, 1.64 µM (active); in the test with NIH3T3, 0.82 µM (active).
For the molecule `COC(=O)C1=CO[C@@H](O[C@@H]2O[C@H](CO[C@@H]3O[C@H](COC(=O)/C=C/c4cc(OC)c(O)c(OC)c4)[C@@H](O)[C@H](O)[C@H]3O)[C@@H](O)[C@H](O)[C@H]2O)[C@@H]2C(CO)=CC[C@H]12`, the max response in the test on CRL-7250 was -3.63%; in the test with HEK293, 0.174%; in the test on HaCat [1] it was 4.35%; in the test on NIH3T3, -2.41%. In the test on KB-3-1, the result was inactive.
Turning to `NC(=O)c1cccc(-c2cc(OC(=O)NC3CCCCC3)ccc2O)c1`, the max response in the test on CRL-7250 is 2.23%; with HEK293, -86.9%; in the test with HaCat [1], 4.07%; in the test with KB-3-1, -19.2%; with NIH3T3 it was -3.22%.
Turning to `CC(C)=CCC/C(C)=C/CC/C(C)=C/COC1OC(COC2OCC(OC3OCC(O)C(O)C3O)C(O)C2O)C(O)C(OC2OC(C)C(OC3OC(C)C(OC4OCC(OC5OC(C)C(O)C(O)C5O)C(O)C4O)C(O)C3O)C(O)C2O)C1O` (stereo unspecified), the max response was 1.98% in the test on CRL-7250, 4.79% in the test on HEK293, 6.01% in the test with KB-3-1 and -0.843% in the test on NIH3T3. Besides, the molecule was classed as inactive in the test on HaCat [1]. Further, the outcome in the test with HACAT [2] is “inactive [at 9.27 µM]”.
